Unmarked numbers belong to inactive results. Active and inactive are the calls of the source.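 Rule for the calls: active = inhibition above about 23% in any of six single-dose repeats (limit read from the data); inactive = the rest.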

The target of the experiment is Intestinal-type alkaline phosphatase (Homo sapiens) (UniProt P09923). Description: human IAP inhibitors, confirmation, biochemical, luminescence, single concentration, uHTS hits (AID 434927).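 Note: plate controls were DMSO wells with enzyme for no effect and wells lacking enzyme for full effect.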 As to conditions: purified human IAP, CDP-Star luminescence, 30 min; at 8.3 µM; active compounds read high.
Sequence of Intestinal-type alkaline phosphatase (Homo sapiens) (P09923 whole entry, looked up): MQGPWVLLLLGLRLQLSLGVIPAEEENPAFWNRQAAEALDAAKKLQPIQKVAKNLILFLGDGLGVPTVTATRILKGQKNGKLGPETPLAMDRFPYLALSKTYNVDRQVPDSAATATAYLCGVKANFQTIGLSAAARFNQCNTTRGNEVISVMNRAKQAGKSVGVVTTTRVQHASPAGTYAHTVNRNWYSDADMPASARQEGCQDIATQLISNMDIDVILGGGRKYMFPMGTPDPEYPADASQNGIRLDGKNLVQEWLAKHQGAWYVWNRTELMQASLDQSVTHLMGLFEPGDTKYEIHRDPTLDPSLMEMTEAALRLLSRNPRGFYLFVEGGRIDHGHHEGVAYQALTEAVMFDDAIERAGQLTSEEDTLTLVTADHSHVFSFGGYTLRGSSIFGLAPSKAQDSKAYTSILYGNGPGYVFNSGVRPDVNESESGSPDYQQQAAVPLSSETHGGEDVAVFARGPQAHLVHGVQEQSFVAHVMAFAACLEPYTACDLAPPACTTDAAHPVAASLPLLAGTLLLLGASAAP
Turning to `CC(C)CCNC(=O)C1CCN(C(=O)N(C)C)CC1`, the inhibition is 88.2% (active).

For the molecule `O=C(O)COn1c(-c2ccc(Cl)cc2)nc2ccc(Cl)cc21`, the inhibition is 26.6% (active).

As to `O=C(NN1C(=O)CSC1=S)C(=O)NN1C(=O)CSC1=S`, the inhibition was 73.8% (active).

For the molecule `CSCCC(NS(=O)(=O)c1ccc(C)cc1)C(=O)NNC(=O)c1csc(N2CCOCC2)n1` (stereo not drawn), the inhibition was 48.3% (active).

Take `CC(=O)N1CCOc2ccc(S(=O)(=O)N3CCCC(C)C3)cc21` (stereo not drawn): the inhibition was 54% (active).

In the case of `COc1cccc(/C=N\NC(=O)C2=NNC(=O)C2C)c1O` (stereo not drawn), the inhibition is 34.8% (active).

On to `CCOc1ccc(/C=N/NC(=O)c2[nH]ncc2Br)c(O)c1`, for which the inhibition is -294%.

Turning to `CCOC(=O)c1cnc(-n2nc(C)cc2C)nc1NNc1nc(C)cc(C)n1`, the inhibition was 71.7% (active).

As to `O=C(N/N=C/c1cccc([N+](=O)[O-])c1)c1nc2ccccc2c(=O)[nH]1`, the inhibition was 33.3% (active).

On to `CC[n+]1c(/C=C/c2c[nH]c3ccccc23)ccc2cc(C)ccc21`, for which the inhibition was -85.7%.

With `c1ccc(-c2cccc(-c3ccccn3)n2)nc1`, the inhibition is -113%.

Regarding `COc1ccc(C(=O)Nc2cccc3c2C(=O)NC3=O)cc1S(=O)(=O)N1CCOCC1`, the inhibition is -85.1%.

`CCCCOc1cccc(C2/C(=C(\O)c3ccc4c(c3)OCCO4)C(=O)C(=O)N2CCN2CCOCC2)c1` (stereo not drawn): the inhibition is -90.6%.

For `COc1cc(CN2CCC(n3nccc3NC(=O)CCCc3ccccc3)CC2)ccc1F`, the inhibition was 40.7% (active).

In the case of `O=C(NNC(=S)NCc1ccco1)c1ccccc1Br`, the inhibition is 41.4% (active).

On to `Cc1cccc(-n2ncc3c(NNC(=O)c4ccco4)ncnc32)c1`, for which the inhibition is -74.5%.

`Cc1nc2c3ccccc3nc(NNC(=O)CCC(=O)N3CCCC(C)C3)n2n1` (stereo not drawn): the inhibition is -41.6%.

On to `c1ccc(-c2nnc(CN3CCC4(CC3)OCCO4)o2)cc1`, for which the inhibition is 29.7% (active).

Consider `COc1cccc(/C=N/Nc2nc(-c3cccnc3)nc3ccccc23)c1`, for which the inhibition was -0.0482%.

In the case of `CC(C)Oc1ccc(C(=O)Nc2ncn[nH]2)cc1`, the inhibition was -64.7%.

As to `O=Nc1[nH]c(=O)c(/C=C(\O)c2ccccc2)nc1NO`, the inhibition was -84.9%.

Regarding `Cc1cc(Br)ccc1SCC(=O)OC/C(O)=C(\C#N)c1nc2ccccc2[nH]1`, the inhibition is -67.4%.

Consider `O=C(CCN1CCN(Cc2ccccc2)CC1)NNC(=O)Nc1cccc(C(F)(F)F)c1`, for which the inhibition is -0.057%.

With `C#CCOCCOCCOCCNc1nc(N2CCN(C(=O)CCCCCCCCCCNC(=O)[C@H]([C@@H](C)CC)n3cc(CCCCN=C(N)N)nn3)CC2)nc(N2CCN(C(=O)CCCCCCCCCCNC(=O)[C@H](CO)n3cc(CCCSC)nn3)CC2)n1`, the inhibition was 38.5% (active).

As for `Cc1cc(C)n(C(=O)C23CC4CC(CC(C4)C2)C3)n1`, the inhibition was -126%.

Consider `CCN(CC)c1ccc(N=Nc2nn(C)c(C)c2[N+](=O)[O-])cc1`, for which the inhibition is 34.7% (active).

In the case of `CCCCCCCn1c(=N)n(CC(=O)c2ccco2)c2ccccc21`, the inhibition was -49.6%.

As for `CNc1nnc(-c2cc3ccccc3oc2=O)s1`, the inhibition was 33.1% (active).

Consider `O=C(NNC(=S)NC(=O)c1ccccc1[N+](=O)[O-])c1ccccc1O`, for which the inhibition is 27.4% (active).

In the case of `Cc1ccc(NC(=O)C2CC(=O)Nc3nc4ccccc4n32)c(C)c1` (stereo not drawn), the inhibition was 38.4% (active).

`CCC(OC(=O)C1=Cc2ccccc2OC1)C(=O)NC1CCCC1` (stereo not drawn): the inhibition was -52.5%.

Turning to `COC(=O)c1ccccc1-c1c2ccc(=N)cc-2oc2cc(N)ccc12`, the inhibition is 34.6% (active).

Take `COc1ccc(NC(=S)NNC(=O)c2nnn(-c3ccccc3)c2C)cc1`: the inhibition is 24% (active).

One may read the inhibition as the change of the read-out against control, counted positive when it falls.
